From PubChem BioAssay (NCI)
The panel holds about 79,000 compounds, 15% with a hit somewhere; the sample as a whole holds those more often. A number with no mark means an inactive call. Activity calls are given as the source filed them. Cut-off read from the data, not from the text of the source: active = growth inhibition above about 70%; inactive = the rest.

Legend:
[1] = NCI Yeast Anticancer Drug Screen. Data for the rad50 strain (AID 155);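 note: 0% = growth of vehicle-only cultures of the same strain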; conditions: S. cerevisiae rad50 strain growth inhibition, stronger effect = higher value
Method in brief: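 Yeast carrying a defined DNA repair defect were exposed to test compounds, and growth was compared with vehicle-treated controls to give percent inhibition.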

[2] = NCI Yeast Anticancer Drug Screen. Data for the mec2-1 strain (AID 157); conditions: S. cerevisiae mec2-1 strain, stronger effect = higher value
Method in brief: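 Cells of the genetically defined mec2-1 yeast strain are incubated with test compound. Inhibition of growth is calculated against vehicle-treated controls.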

[3] = NCI Yeast Anticancer Drug Screen. Data for the sgs1 mgt1 strain (AID 161);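 note: 0% = growth of cultures given vehicle only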; conditions: S. cerevisiae sgs1 mgt1 strain, stronger effect = higher value
Method in brief: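 Test agents were incubated with a DNA-repair-mutant yeast strain. Growth was then read and compared against vehicle-treated controls.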

[4] = NCI Yeast Anticancer Drug Screen. Data for the cln2 rad14 strain (AID 165);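 note: 0% = growth equal to vehicle treated cultures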; conditions: S. cerevisiae cln2 rad14 strain, stronger effect = higher value
Method in brief: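 The screen exposed genetically defined yeast (cln2 rad14) to test compounds and scored growth inhibition relative to vehicle-treated controls.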

[5] = NCI Yeast Anticancer Drug Screen. Data for the bub3 strain (AID 167); conditions: S. cerevisiae bub3 mutant strain, stronger effect = higher value
Method in brief: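 Compounds were applied to a genetically altered yeast strain carrying a cell-cycle control defect. Growth inhibition was scored against vehicle-treated controls.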

[6] = NCI Yeast Anticancer Drug Screen. Data for the mlh1 rad18 strain (AID 175); conditions: S. cerevisiae mlh1 rad18 strain growth inhibition, stronger effect = higher value
Method in brief: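 Compound-treated yeast growth, normalised to vehicle controls. Strain bears defined DNA repair mutations.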

[7] = at 5.0 µM (retest, dose inferred, filed as 0.5)
[8] = at 50.0 µM (retest, dose inferred, filed as 5.0)

Structure (SMILES) | growth inhibition [1, 7] | growth inhibition [1, 8] | growth inhibition ([1]; at 50.0 µM) | growth inhibition [2, 7] | growth inhibition [2, 8] | growth inhibition ([2]; at 50.0 µM) | growth inhibition [3, 7] | growth inhibition [3, 8] | growth inhibition ([3]; at 50.0 µM) | growth inhibition [4, 7] | growth inhibition [4, 8] | growth inhibition ([4]; at 50.0 µM) | growth inhibition [5, 7] | growth inhibition [5, 8] | growth inhibition ([5]; at 50.0 µM) | growth inhibition [6, 7] | growth inhibition [6, 8] | growth inhibition ([6]; at 50.0 µM)
OC1c2cc(Cl)cc(Cl)c2OC2(N3CCCC3)CCCCC12 (configuration not stated) | 62% | 94% (active) | 81.5% (active) | 37% | 87% (active) | 46.1% | 44% | 87% (active) | 82% (active) | 34% | 47% | 19.1% | 51% | 96% (active) | 73.3% (active) | 61% | 96% (active) | 73.6% (active)
CCCCN1C(=O)C[C@H]2[C@@H]3CCc4cc(OCCN5CCCC5)ccc4[C@H]3CC[C@]2(C)C1=O | 36% | 75% (active) | 56.9% | 30% | 53% | 55.4% | 66% | 90% (active) | 71.5% (active) | 33% | 70% (active) | 73.1% (active) | 57% | 72% (active) | 78.6% (active) | 68% | 78% (active) | 63.6%
CCOCCNc1ncnc2c1cnn2C | 2% | -5% | -1.1% | -4% | -3% | -18.4% | -16% | -6% | 13.1% | -5% | -1% | -0.35% | 0% | 2% | 8% | 3% | -1% | 39%
Brc1ccc(-c2c3ccccc3cc3c2ccc2ccccc23)cc1 | 1% | -14% | 42.9% | 1% | -10% | 30.2% | 2% | 1% | 47.8% | -2% | -24% | 74.5% (active) | -5% | 26% | 38.1% | -4% | -9% | 47.1%
O=C1CNCCCN2CCN(CCCNCC(=O)Nc3ccc(cc3)S(=O)(=O)c3ccc(cc3)NC(=O)CNCCCN3CCN(CCCNCC(=O)Nc4ccc(cc4)S(=O)(=O)c4ccc(cc4)N1)CC3)CC2 | 1% | 99% (active) | 98.8% (active) | -25% | 99% (active) | 98.8% (active) | -14% | 99% (active) | 99% (active) | -5% | 99% (active) | 96.8% (active) | -3% | 99% (active) | 97.8% (active) | -11% | 99% (active) | 98.7% (active)
CCCCCC(/C=N/Nc1nc(C)cc(=O)[nH]1)=C\c1ccccc1 | 9% | 45% | 31.3% | -1% | 50% | 30.8% | 3% | 81% (active) | 29.9% | 3% | 39% | 44.1% | -1% | 83% (active) | 53% | -8% | 37% | 70.5% (active)
O=S(=O)(O)C(O)c1ccc2ccc3cccc4ccc1c2c34 (configuration not stated) | 12% | 95% (active) | 94.4% (active) | -2% | 96% (active) | 95.3% (active) | 4% | 92% (active) | 67.8% | -4% | 84% (active) | 77.5% (active) | -3% | 94% (active) | 97.5% (active) | 3% | 95% (active) | 97% (active)
CCCCCCNC(=S)N/N=C(\C)c1ccccn1 | 72% (active) | 99% (active) | 76.3% (active) | 86% (active) | 99% (active) | 85.7% (active) | 63% | 99% (active) | 90% (active) | 90% (active) | 95% (active) | 90.3% (active) | 98% (active) | 99% (active) | 90.5% (active) | 97% (active) | 93% (active) | 91.2% (active)
CC1(C)CC(=O)C(/C=N/c2nc(-c3cccc([N+](=O)[O-])c3)cs2)=C(O)C1 | 17% | 99% (active) | 99% (active) | 15% | 99% (active) | 99% (active) | 5% | 99% (active) | 99% (active) | -7% | 99% (active) | 98.5% (active) | 20% | 99% (active) | 99.1% (active) | 14% | 99% (active) | 99% (active)
